ROMK primary: human ROMK K+ channel modulation, primary screen; Tet-inducible ROMK, thallium flux fluorescence; actives lie on both sides; B-score at 10 µM; 130,000 tested, 2% active; P48048;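 active means signal ratio slope over the read window, or its plate-corrected B-score, at least 3 SD from the plate mean, either direction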;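 further: B-score of the F/F0 ratio slope over 7 to 12 s after thallium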
Target sequence (P48048 whole entry, looked up): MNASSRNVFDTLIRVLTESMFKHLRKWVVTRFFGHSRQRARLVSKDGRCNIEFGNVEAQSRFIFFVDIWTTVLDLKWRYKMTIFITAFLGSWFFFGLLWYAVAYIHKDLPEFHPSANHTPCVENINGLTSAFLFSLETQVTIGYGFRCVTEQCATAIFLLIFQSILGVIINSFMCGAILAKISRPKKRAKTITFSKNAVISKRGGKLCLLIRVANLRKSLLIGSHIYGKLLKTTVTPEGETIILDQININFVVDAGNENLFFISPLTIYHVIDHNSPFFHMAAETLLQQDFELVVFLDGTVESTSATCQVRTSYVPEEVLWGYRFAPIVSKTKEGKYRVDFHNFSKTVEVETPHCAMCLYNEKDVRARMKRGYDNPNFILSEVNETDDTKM
zVAD death inh: L929 zVAD cell death inhibition; L929 zVAD necroptosis rescue, ATP luminescence, 24 h; with zVAD 60 µM; viability rescue, % at 10 µM; 220,000 tested, 0.38% active; AID 1377;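 active means activation, scaled between plate controls, above about 75%, limit read from the data; inactive means activation under that limit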;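 further: 0% = zVAD with DMSO and 100% = DMSO alone without zVAD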
Efa HMGR inh: E. faecalis class II HMG-CoA reductase inhibition. 190,000 tested, 0.41% active. inhibition, % at 10 µM. purified E. faecalis HMGR, NADPH absorbance 340 nm kinetic. AID 1066;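 active means inhibition above a set limit, the median over all tested compounds plus 3 SD, cut at about 9.5% in these data; inconclusive means no clear call, values can overlap the other calls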;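 further: enzyme runs in reverse so mevalonate oxidation gives rising NADPH absorbance; 0% = complete reaction with DMSO and 100% = background rate lacking mevalonate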
m-calpain inh: calpain II (pig) inhibition; inhibition, % at 16 µM; 220,000 tested, 0.37% active; purified calpain II, fluorogenic peptide substrate, 30 min; AID 1236;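 active means inhibition above about 50%, limit read from the data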
14-3-3 Bad inh: disrupts binding of bovine 14-3-3 zeta to phospho-Bad peptide | P63103 | TR-FRET 14-3-3zeta/Dy647-pBad peptide displacement, 1 h | inhibition, % at 21.7 µM | 220,000 tested, 0.71% active | AID 781;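 active means inhibition above about 70%, limit read from the data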;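 further: 0% = full 14-3-3 plus peptide FRET controls and 100% = background without 14-3-3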
Target sequence (P63103 whole entry, looked up): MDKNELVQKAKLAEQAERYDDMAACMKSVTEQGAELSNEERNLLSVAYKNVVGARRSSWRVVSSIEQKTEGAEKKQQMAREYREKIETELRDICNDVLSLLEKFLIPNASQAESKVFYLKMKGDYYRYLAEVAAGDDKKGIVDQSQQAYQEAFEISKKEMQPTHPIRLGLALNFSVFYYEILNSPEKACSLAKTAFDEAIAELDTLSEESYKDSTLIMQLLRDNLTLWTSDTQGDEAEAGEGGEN
TNF necrop inh: TNF-alpha cell death inhibition in Jurkat FADD-/- cells; Jurkat FADD-/- TNF necroptosis rescue, ATP luminescence, 24 h; 0 = TNF only, 100 = no-TNF cells; activation (protection from cell death), % at 10 µM; 220,000 tested, 0.068% active;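 active means activation, meaning protection from cell death, of at least 50% relative to plate controls; inactive means activation below 50%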;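 further: necroptosis triggered by 40 ng/mL TNF-alpha added together with compound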
ROMK hit retest: human ROMK channel modulation, retest confirmation. shares compounds with ROMK primary. ROMK thallium flux, fluorescence ratio; hits give low values. normalized thallium flux (F/F0 slope) at 10 µM. 3,000 tested, 54% active. AID 1917;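 active means Flux at 10 µM at least 3 SD below or above vehicle control mean in one or both replicates; inconclusive means no clear call, values can overlap the other calls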
The depositor's hits bear a star; ? = inconclusive; nt = no result shown. Only some compounds are listed: those with a hit (about 3% of all), similar ones and a draw of the others.

SMILES | ROMK primary | zVAD death inh | Efa HMGR inh | m-calpain inh | 14-3-3 Bad inh | TNF necrop inh | ROMK hit retest
Cc1cc(C)n2nc(SCc3nnc(SCc4ccccc4C)s3)nc2n1 | -1.1 | 0 | -1 | 0 | 2 | -1 | nt
CCCCCCNc1c([N+](=O)[O-])c(=O)sc2ccccc12 | 0.47 | 2 | -3 | 1 | -8 | 0 | nt
COc1cc2c(cc1OC)CN(C(=S)NC(=O)c1ccccc1)CC2 | nt | 0 | -9 | 27 | 6 | 0 | nt
COc1ccc(NC(=O)/C(Cl)=C(/Cl)S(=O)(=O)Cc2ccc(C)cc2)cn1 | -3.8* | 2 | -3 | -4 | 14 | -12 | ?
CCN1CCN(CCNC(=O)c2ccc(/C=C3/Sc4ccccc4N(Cc4cccc(Cl)c4)C3=O)cc2)CC1 | -1.3 | 9 | 0 | -48 | 58 | -11 | nt
S=C(Nc1ccccc1)N1CCN(C(=S)Nc2ccccc2)CC1 | -13* | 1 | 1 | 26 | -10 | 1 | 0.087
O=C(O)C1CC=CCC1C(=O)Nc1ccc(N2CCN(Cc3ccccc3)CC2)cc1 (centres undefined) | -0.47 | 0 | -6 | 20 | -5 | 1 | nt
Nc1nn(-c2ccccc2)c(N)c1N=Nc1cccc(F)c1 | 3.4* | -1 | nt | 20 | 0 | -14 | 0.086
CCOc1ccc(N(CC(=O)NCC2CCCO2)S(=O)(=O)c2ccc(SC)cc2)cc1 (centres undefined) | -1.2 | -1 | -1 | 1 | 21 | -1 | nt
CC1(C)CC(=O)C(C=NCC2CCN(C(=O)Cc3ccccc3)CC2)=C(O)C1 | -3.8* | 3 | 0 | -11 | -4 | 2 | 0.084
COC(=O)c1ccccc1NC(=O)CC#N | nt | 2 | -8 | -24 | -1 | 2 | 0.073
S=C(CN1CCCC1=S)NCCc1ccccc1 | nt | 1 | nt | 0 | 0 | 5 | 0.078
Cc1occc1C(=O)Nc1ccc2c(c1)OCCO2 | nt | 0 | 2 | 8 | -5 | 5 | 0.077
CCOC(=O)c1c(/N=C/c2ccc(OC)cc2O)sc2c1CCN(C)C2 | nt | 0 | nt | 2 | -9 | 2 | nt
Cc1nn(CC(O)COc2ccc3c(c2)CCC3)c(C)c1C (centres undefined) | -3.7* | 0 | 2 | 7 | -2 | -1 | 0.066*
CC(=O)N1CCN(CC(=O)Nc2ccccc2Sc2ccccc2)CC1 | 0.066 | -1 | -5 | 10 | 10 | -1 | nt
CCOC(=O)c1c(C)n(C)c2ccc(OC)c(NC(=O)CN3CCN(Cc4ccccc4)CC3)c12 | -3.2* | 0 | 6 | 11 | 3 | -1 | 0.068*
O=C1C2CCCCN2C(=O)N1CCN1CCN(c2ccc([N+](=O)[O-])cc2)CC1 (centres undefined) | -2.8* | 0 | -1 | -4 | 28 | -2 | 0.047*
CC1CN(C2=Nc3cccc4cccc2c34)CC(C)O1 (centres undefined) | -1.8* | 3 | 0 | -103 | 8 | 0 | 0.063*
COc1ccc(CC(=O)NCCc2ccc(S(N)(=O)=O)cc2)cc1 | 1.5* | 0 | -2 | 8 | 9 | 1 | 0.085
CCOC(=O)c1nn(-c2ccc(C)cc2)c(=O)c2c(N)scc12 | nt | -1 | -12 | -16 | -3 | -1 | 0.08
CCN(CC)c1c([N+](=O)[O-])c(=O)n(C)c2ccccc12 | -0.83 | -1 | -2 | -3 | -19 | -1 | nt
O=C(NNC1CC(=O)N(c2ccccc2)C1=O)c1cccnc1 (centres undefined) | nt | 2 | nt | -16 | -1 | 2 | 0.074
O=C(O)c1cccc2c1C(=O)c1ccccc1C2=O | -2.4* | 2 | 0 | 18 | -7 | 0 | 0.087
CCO[C@@H]1OC(C(N)=O)=C[C@H](c2coc3ccccc3c2=O)[C@H]1CCCO | nt | 0 | nt | -16 | -1 | 0 | nt
SMILES | ROMK primary | zVAD death inh | Efa HMGR inh | m-calpain inh | 14-3-3 Bad inh | TNF necrop inh | ROMK hit retest
Cn1c(NCc2ccco2)nc2c1c(=O)n(Cc1ccc(Cl)cc1)c(=O)n2C | nt | 0 | -7 | 46 | -5 | 0 | nt
CSc1ccc(CN2CCN(Cc3ccc([N+](=O)[O-])cc3)CC2)cc1 | -3.9* | 2 | -4 | -6 | -10 | -5 | 0.054*
O=C(NCc1ccc(Cl)cc1)c1cc([N+](=O)[O-])ccc1Cl | -0.013 | 3 | -8 | -2 | -5 | 1 | nt
COc1ccccc1CNC(=O)C/C(C)=N/NC(=O)COc1ccc(C)cc1Br | 2.8* | 0 | 0 | -2 | 2 | -1 | 0.078
CCN1CCN(c2c(/C=C3\SC(=S)N(Cc4ccco4)C3=O)c(C)c(C#N)c(=O)n2C)CC1 | nt | -1 | nt | -56 | 29 | -14 | 0.048*
O=C(O)c1cccc(NC2=C(Cl)C(=O)c3ccccc3C2=O)c1 | -1.9 | -1 | -2 | 26 | 13 | -8 | 0.056*
Nc1[nH]n(-c2ccccc2)c(=O)c1N=Nc1ccc2c(c1)OCCO2 | 0.054 | 1 | -5 | 0 | -15 | -1 | nt
COc1ccc(/C(N)=N/OC(=O)CN(C)S(=O)(=O)c2ccc(C)cc2)cc1 | -0.39 | 0 | -3 | 35 | 7 | 0 | nt
Cn1c(=O)n(C)c2cc(NS(=O)(=O)c3ccc4c(c3)CCCC4)ccc21 | -2* | 1 | -2 | 14 | -8 | -7 | ?
Cc1cc(C)c(S(=O)(=O)NC2CCN(Cc3ccccc3)CC2)c(C)c1 | nt | 0 | nt | 13 | 0 | 5 | nt
COCCCNCCCOc1ccc(C)cc1Br | -0.44 | 0 | -4 | 6 | 7 | 4 | nt
CCCCCCCOC(=O)C[N+](C)(C)CCOC1CC2CCC1(C)C2(C)C (centres undefined) | nt | 2 | -7 | -9 | 27 | -2 | 0.043*
Cc1nn(C(C)C(=O)NCc2ccco2)c(C)c1[N+](=O)[O-] (centres undefined) | nt | 7 | -10 | -5 | -8 | 0 | 0.071
CCC(=O)n1nc(-c2ccc(Cl)cc2)nc1N | 0.15 | 15 | -4 | -31 | -18 | 0 | nt
Cc1ccc(C2=N/C(=C/N3CCOCC3)C(=O)O2)cc1 | nt | 0 | -10 | 27 | 11 | -1 | nt
COc1ccccc1/C=C/C=N\N1CCN(Cc2ccccc2Cl)CC1 | nt | 1 | -5 | 11 | -5 | 2 | nt
COc1ccc(Cn2c(O)c(C=Nc3ccc(OC)cc3)c3ccccc3c2=O)cc1 | nt | 0 | -6 | -22 | 8 | 5 | nt
COCc1cc(C)n(CC(=O)Nc2cc(C)cc(C)c2)c(=O)c1C#N | -0.81 | 2 | -1 | -20 | -1 | 3 | nt
CC1=NN(c2cccc(C(=O)O)c2)C(=O)/C1=C\C=C/c1ccccc1 | -8.3* | 54 | -1 | 1 | -2 | 36 | 0.047*
CCN(CC)CCCN(C(=O)c1ccco1)c1nc(-c2ccc(C)cc2)cs1 | -3.5* | 0 | 0 | -25 | 0 | 1 | 0.057*
Nc1nc(NCc2ccc(Cl)cc2)nc(NCCO)c1[N+](=O)[O-] | nt | 14 | nt | 24 | -1 | 4 | 0.071
[O-]/[N+](=C\c1ccncc1)c1ccccc1 | nt | 0 | -1 | 16 | -17 | -4 | 0.083
CCOc1cc(S(=O)(=O)NCc2ccncc2)ccc1Cl | -0.02 | -1 | 0 | -16 | -7 | -6 | nt
